Here are results for five compounds from article PMC11062922 (Nature Chemical Biology, 2023).

The structures appear in SMILES notation. Read-outs that look alike come from different tables or passages of the source.

Common to all, as to design: species or system human, MV4-11 + K-562 + COLO205 + SK-N-BE2 + OVCAR-8
One assay relates to PIK3C3. The following applies: read-out: apparent Kd; compound concentrations: 100 nM and 1000 nM (sheet 'Samples'), CATDS: 0.39036921617708198; n = 1.
The test system of another assay is PIK3CB. The following applies: read-out: apparent Kd; compound concentrations: 100 nM and 1000 nM (sheet 'Samples'), CATDS: 0.69525432072765503; n = 1.
The subject of a further assay is PIK3CA. The following applies: read-out: apparent Kd, compound concentrations: 100 nM and 1000 nM (sheet 'Samples'), n = 1.
In the next assay the test system is PIK3CD. Particulars: read-out: apparent Kd, compound concentrations: 100 nM and 1000 nM (sheet 'Samples'), n = 1.

For `CSc1nn2c(=O)cc(N3CCOCC3)nc2n1Cc1cccc(Cl)c1Cl` [GSK2347225A], the potency estimated from few doses was 41 nM with PIK3C3 and 11.5 nM in the assay on PIK3CB.
Regarding `Cl.NC(=O)c1cccc(Nc2nccc(Nc3ccc(Oc4c(Cl)cccc4Cl)c(Cl)c3)n2)c1` [GW659009A], the potency estimated from few doses in the assay with PIK3CA (CATDS: 0.34504160600825701) is 183 nM; with PIK3CD (CATDS: 0.90760673272471903) it was 9.83 nM.
As for `CC(C)c1ccc(O)cc1Nc1ccnc2ccc(C(F)(F)F)cc12` [GW482059X], the potency estimated from few doses with PIK3CA (CATDS: 0.44189081373448802) is 239 nM; in the assay on PIK3CD (CATDS: 0.57570605535332697) it was 139 nM.
As to `Nc1ncnc2c1nc(-c1ccccc1)n2-c1ccccc1` [SKF-97293], the potency estimated from few doses in the assay with PIK3CA (CATDS: 1) was 284 nM.
The same measure, in the same setting: for `COc1cccc(-n2ncc3c(N/N=C/c4cccc(F)c4)ncnc32)c1` [GW817394X] the value was 237 nM.
